This is part of a sample that, as a whole, favours compounds with a hit. Of some 83,000 tested, about 20% had one in any assay.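 Results are percent growth after 48 hours of single-concentration exposure. 100 means growth as in untreated cells, lower positive values show inhibition; negative values down to -100 show cell death.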 Unmarked numbers belong to inactive results. Active and inactive are the calls of the source. How the source made its calls: active means growth percent below 10; inactive means the rest.
Assays:
Assay in all cases: NCI-60 one-dose screen, 48 h (100 = growth as untreated, 0 = no growth, -100 = all killed)
Conditions in all cases: 10 µM unless noted
HCT-15 colon = tested on: HCT-15 colon
HT29 colon = tested on: HT29 colon
SNB-75 CNS = tested on: SNB-75 CNS
U251 CNS = tested on: U251 CNS
PC-3 prostate = tested on: PC-3 prostate
SK-MEL-5 melanoma = tested on: SK-MEL-5 melanoma
UACC-62 melanoma = tested on: UACC-62 melanoma
LOX IMVI melanoma = tested on: LOX IMVI melanoma
SK-MEL-28 melanoma = tested on: SK-MEL-28 melanoma
SK-MEL-2 melanoma = tested on: SK-MEL-2 melanoma
EKVX NSCLC = tested on: EKVX NSCLC
SN12C renal = tested on: SN12C renal
UO-31 renal = tested on: UO-31 renal
TK-10 renal = tested on: TK-10 renal
ACHN renal = tested on: ACHN renal
CAKI-1 renal = tested on: CAKI-1 renal
A498 renal = tested on: A498 renal
CCRF-CEM leukemia = tested on: CCRF-CEM leukemia
MOLT-4 leukemia = tested on: MOLT-4 leukemia
SNB-19 CNS = tested on: SNB-19 CNS

Row | Structure (SMILES) | growth (HCT-15 colon) | growth (HT29 colon) | growth (SNB-75 CNS) | growth (U251 CNS) | growth (PC-3 prostate) | growth (SK-MEL-5 melanoma) | growth (UACC-62 melanoma) | growth (LOX IMVI melanoma) | growth (SK-MEL-28 melanoma) | growth (SK-MEL-2 melanoma) | growth (EKVX NSCLC) | growth (SN12C renal) | growth (UO-31 renal) | growth (TK-10 renal) | growth (ACHN renal) | growth (CAKI-1 renal) | growth (A498 renal) | growth (CCRF-CEM leukemia) | growth (MOLT-4 leukemia) | growth (SNB-19 CNS)
1 | O=C(Nc1cccc(Cl)c1)Nc1cccc(Cl)c1 | 60.9% | 82.1% | 94.7% | 63.5% | 26.8% | 79.2% | 43.7% | 89.1% | 95% | 114% | 72.5% | 85.2% | 72.7% | 74.3% | 59.2% | 78.2% | 59.5% | 38.8% | 51.6% | –
2 | O=C(N/N=C/c1cccc(O)c1O)c1ccccc1 | 22.7% | 26.4% | 41% | – | 28.9% | – | -9.23% (active) | 7.69% (active) | 30.5% | 54.5% | – | 21.3% | 4.38% (active) | 18.6% | 11.5% | -20.5% (active) | 81.1% | – | 9.39% (active) | 35.7%
3 | O=C(c1ccc(Cl)cc1)c1ccc(Cl)cc1 | 113% | 102% | 112% | – | 110% | 96.4% | 103% | 103% | 106% | – | 108% | 102% | 108% | 101% | 123% | 115% | 97.7% | 88.6% | 106% | 109%
4 | c1ccc(Nc2ccc(Nc3nc(-c4ccccc4)nc4ccccc34)cc2)cc1 | 37.5% | 29.7% | – | 77% | 74% | 90.3% | 86.6% | 52.4% | 93.7% | 83.1% | 87.1% | 87.9% | 63.7% | 98.5% | 81.3% | 71.2% | – | 52.7% | 53% | 100%
5 | O=C1C2C(C(=O)N1CC[Se][Se]CCN1C(=O)C3C(C1=O)[C@H]1C=C[C@@H]3C1)[C@H]1C=C[C@@H]2C1 (stereo not given in full) | 1.11% (active) | -8.38% (active) | – | -90.5% (active) | -12.8% (active) | -53.9% (active) | -60.8% (active) | -26% (active) | -3.71% (active) | -53.3% (active) | -56% (active) | 3.39% (active) | -84.4% (active) | -70.2% (active) | -52.2% (active) | -87.7% (active) | – | 2.3% (active) | 1.28% (active) | -55.5% (active)
6 | N#Cc1c(-c2ccccc2)cc(-c2ccccc2)n(CCC(=O)O)c1=O | 29.7% | 19.3% | – | 38.2% | 75.3% | 3.86% (active) | 32.3% | 51% | 57.3% | 9.85% (active) | 76.8% | 69.1% | 63.1% | 75.6% | 67.1% | 46.4% | – | 54.9% | 49.4% | 56.1%
7 | CC(=O)/C(=C/c1ccc(Cl)cc1)C(=O)c1ccccc1 | 79.3% | 78.9% | 81.6% | – | 68.5% | 94.2% | 82.1% | -43.9% (active) | 95.5% | – | – | 85.4% | 65.5% | 101% | 99.4% | 85.2% | – | – | 62% | 91.1%
8 | NS(=O)(=O)N(c1cc(C(F)(F)F)cc(C(F)(F)F)c1)C1CCN(Cc2ccc(C(F)(F)F)cc2)CC1 | 45.7% | 5.92% (active) | -4.94% (active) | 33% | 26% | 38.2% | 24.3% | 23.5% | 55.4% | 28% | 16.2% | 55.1% | 64.6% | 67% | 69.5% | 66.2% | 28.2% | 23.6% | 20.3% | –
9 | COc1cc(OC)c2c(c1Cl)O[C@]1(C2=O)C(OCc2ccccc2)=CC(=O)C[C@H]1C | 15.7% | 7.63% (active) | 24.2% | – | 6.5% (active) | -75% (active) | 6.94% (active) | – | 16.4% | 2.04% (active) | – | 13.3% | 9% (active) | 15.9% | 6.86% (active) | 10.9% | -0.948% (active) | 10.4% | 14.1% | 36.2%
10 | CCCCCCCCCCCCC1CCCC(C)C1 (stereo not given) | 97.5% | 101% | 64.8% | – | 88.8% | – | 102% | 99.7% | 88.9% | 94.9% | – | 106% | 87.9% | 94.2% | 95.5% | 88.2% | 98.5% | – | – | 104%
11 | CCCCCCCCCCCCCCCCCC1=NC(C)(CO)CO1 (stereo not given) | 92.4% | 92.8% | 120% | – | 73.4% | – | 86.7% | 98% | 109% | 91.3% | – | 94.2% | 76.3% | 87.1% | 91% | 85.5% | 104% | – | 93.8% | 101%
12 | CO[C@H]1/C=C/O[C@@]2(C)Oc3c(C)c(O)c4c(O)c(c(/C=N/N5C(C)CN(Cc6ccc(C#N)cc6)CC5C)c(O)c4c3C2=O)NC(=O)/C(C)=C\C=C\[C@H](C)[C@H](O)[C@@H](C)[C@@H](O)[C@@H](C)[C@H](OC(C)=O)[C@@H]1C (stereo not given in full) | 25% | 26.4% | 56.7% | 34.9% | 13.1% | 5.17% (active) | 3.13% (active) | 52.5% | 46.3% | 61.2% | 17.1% | 39.4% | 24.6% | 19.7% | 26.3% | 39.1% | 20.5% | 12.1% | -2.17% (active) | –
13 | N#Cc1c(-c2ccccc2)cc(-c2ccccc2)n(CCCCC(=O)O)c1=O | 71.3% | 99.8% | – | 93.3% | 93.1% | 93.7% | 80.6% | 88.2% | 89.5% | 96.6% | 89.4% | 96.8% | 86% | 99.9% | 100% | 86.8% | – | 87.7% | 107% | 96.1%
14 | Cc1ccc(C(NC(=O)c2ccccc2)c2ccc3cccnc3c2O)cc1 (stereo not given) | 28.9% | 22.2% | 33.3% | – | 26.1% | -42.3% (active) | -8.42% (active) | – | 30.8% | 18.5% | 17.3% | 14.1% | -3.13% (active) | 16% | 8.26% (active) | 9.05% (active) | 24.9% | 5.39% (active) | 8.31% (active) | 19.9%
15 | N#Cc1ncc(-c2ccc(C(F)(F)F)cc2)c(NC2CCCCCC2)n1 | 57.1% | 19.1% | 49.7% | – | 4.57% (active) | -6.45% (active) | 13.2% | – | 36.5% | 7.62% (active) | – | 19.6% | 5.41% (active) | 58.1% | -1.84% (active) | 56.8% | 77.6% | 24.8% | 66.8% | 35.2%
16 | N/C(=N\c1nc2ccccc2s1)NC(=O)Nc1ccccc1Cl | 23.9% | 5.03% (active) | – | 19.1% | 27.8% | 23.8% | 26.7% | 36.2% | 46.8% | 18.8% | 41.2% | 42.2% | 54.2% | 69.4% | 42.2% | 32.7% | – | 12.9% | 13.9% | 37.4%
17 | Cc1ccc(C2=Nc3c(ccc4c(C)c(C)c(=O)oc34)OC2)cc1 | 94.4% | 102% | 95.7% | – | 88.9% | 101% | 107% | 94.5% | 110% | 95.8% | – | 98.7% | – | 108% | 99.1% | 92.2% | 110% | – | 101% | 101%

Reference: PubChem BioAssay (NCI)
